Assay results published in PubChem BioAssay (NCI).
Values joined by “and” are separate entries in the source; they are usually repeats but may differ in a detail not shown here. Equal values may be shown once. This is part of a sample that, as a whole, favours compounds with a hit. Of some 79,000 tested, about 15% had one in any assay. Active and inactive are the calls of the source. Rule as the data show it: active = growth inhibition above about 70%; inactive = the rest.

What was measured:
[1] = NCI Yeast Anticancer Drug Screen. Data for the rad50 strain (AID 155);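 also: 0% = growth of vehicle-only cultures of the same strain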; conditions: S. cerevisiae rad50 strain growth inhibition, active compounds read high; at 50.0 µM unless noted
Method in brief: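 Genetically altered yeast (DNA repair pathway); compound treatment; growth inhibition vs vehicle ctrl.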

[2] = NCI Yeast Anticancer Drug Screen. Data for the mec2-1 strain (AID 157); conditions: S. cerevisiae mec2-1 strain, active compounds read high; at 50.0 µM unless noted
Method in brief: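 Cells of the genetically defined mec2-1 yeast strain are incubated with test compound. Inhibition of growth is calculated against vehicle-treated controls.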

[3] = NCI Yeast Anticancer Drug Screen. Data for the sgs1 mgt1 strain (AID 161);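 also: 0% = growth of cultures given vehicle only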; conditions: S. cerevisiae sgs1 mgt1 strain, active compounds read high; at 50.0 µM unless noted
Method in brief: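 Read-out: growth inhibition vs vehicle controls. Cells: mutant yeast strain deficient in DNA damage repair.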

[4] = NCI Yeast Anticancer Drug Screen. Data for the cln2 rad14 strain (AID 165);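 also: 0% = growth equal to vehicle treated cultures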; conditions: S. cerevisiae cln2 rad14 strain, active compounds read high; at 50.0 µM unless noted
Method in brief: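 The screen exposed genetically defined yeast (cln2 rad14) to test compounds and scored growth inhibition relative to vehicle-treated controls.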

[5] = NCI Yeast Anticancer Drug Screen. Data for the bub3 strain (AID 167); conditions: S. cerevisiae bub3 mutant strain, active compounds read high; at 50.0 µM unless noted
Method in brief: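 Yeast carrying a defined mutation is treated with each compound, and growth is compared with that of vehicle-exposed cells to give inhibition.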

[6] = NCI Yeast Anticancer Drug Screen. Data for the mlh1 rad18 strain (AID 175); conditions: S. cerevisiae mlh1 rad18 strain growth inhibition, active compounds read high; at 50.0 µM unless noted
Method in brief: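 Compound-treated yeast growth, normalised to vehicle controls. Strain bears defined DNA repair mutations.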

Compound | growth inhibition [1] | growth inhibition [2] | growth inhibition [3] | growth inhibition [4] | growth inhibition [5] | growth inhibition [6]
CCN(CCO)C(=O)Nc1ccc(Cl)cc1 | -6.1% (inactive) | -31.6% (inactive) | 11.1% (inactive) | 8.6% (inactive) | 0.55% (inactive) | -7.65% (inactive)
CS(=O)(=O)Nc1c(-c2ccccc2)oc2ccccc2c1=O | -12.1% (inactive) | -0.8% (inactive) | -6.5% (inactive) | -33.6% (inactive) | 11.3% (inactive) | -3.85% (inactive)
CC1=NN(c2ccccc2)C(=O)C1O (stereo not given) | 12.1% (inactive) | 16.2% (inactive) | -6.05% (inactive) | -25.4% (inactive) | -10.6% (inactive) | 2.5% (inactive)
CSc1ccc(C)cc1 | 30.6% (inactive) | -15.2% (inactive) | -24.5% (inactive) | -21.6% (inactive) | -9.35% (inactive) | 26.7% (inactive)
C(=Nc1cccc2ccccc12)c1cccs1 | -8.95% (inactive) | -4.85% (inactive) | 2.6% (inactive) | -19% (inactive) | 0.25% (inactive) | -19.8% (inactive)
NNC(=O)Cc1ccc(Cl)c2ccccc12 | 5.8% (inactive) | -17.9% (inactive) | 3.6% (inactive) | -75.9% (inactive) | -5.2% (inactive) | 8.85% (inactive)
OC(CN1CCCCC1)c1cc(-c2ccccc2)no1 (stereo not given) | 31.8% (inactive) | 11.6% (inactive) | 33.5% (inactive) | 24.6% (inactive) | 23.6% (inactive) | 16.4% (inactive)
CC1=C2CC3=C(C)C(=O)O[C@H]3C[C@@H](C)[C@@H]2CC1 | 15.2% (inactive) | 9.9% (inactive) | 26% (inactive) | 1.15% (inactive) | 33.8% (inactive) | 2.45% (inactive)
CC(C)(C)OC(=O)NCCCCC(N)C(N)=O (stereo not given) | -19.6% (inactive) | -32.2% (inactive) | -31.9% (inactive) | 15.8% (inactive) | 5.15% (inactive) | -1.95% (inactive)
C[C@H]1/C(=C/C(=O)OCCN(C)C)CC[C@H]2[C@H]1C(=O)C[C@H]1C(C)(C)[C@@H](O)CC[C@]21C | 1.2% (inactive) | -1.75% (inactive) | -0.55% (inactive) | 13.8% (inactive) | 15.9% (inactive) | -34.1% (inactive)
O=C(C#Cc1ccccc1)Nc1ccccc1CC(c1c[nH]c2ccccc12)c1c[nH]c2ccccc12 | 0.75% (inactive) | -2.25% (inactive) | 1.55% (inactive) | 5.4% (inactive) | 8.85% (inactive) | -7.65% (inactive)
N#Cc1c(N2CCCC2)nsc1Nc1ccc(F)cc1 | 2.6% (inactive) | 2.85% (inactive) | 0.8% (inactive) | -16% (inactive) | 4.4% (inactive) | -9% (inactive)
Nc1cc(Nc2ccccc2)nc(=O)[nH]1 | -3.1% (inactive) | -0.55% (inactive) | -4.85% (inactive) | -75.2% (inactive) | -7.1% (inactive) | 5.2% (inactive)
N#CC1(OC2CCCCO2)Cc2ccccc2C1 (stereo not given) | 16.8% (inactive) | 2.45% (inactive) | -13.3% (inactive) | -48.9% (inactive) | -5.45% (inactive) | -1.15% (inactive)
O=C(NCc1ccccc1)C(=O)NCc1ccccc1 | 4.35% (inactive) | -1.85% (inactive) | -7.25% (inactive) | 3.5% (inactive) | -6.9% (inactive) | 5% (inactive)
O=C(O)CCCC1CCC(=O)CC1 | -0.4% (inactive) | -7.55% (inactive) | -8.1% (inactive) | -24.4% (inactive) | 0.5% (inactive) | 3.35% (inactive)
O=C(c1ccccc1)N1c2ccc([N+](=O)[O-])cc2Sc2cc([N+](=O)[O-])ccc21 | 16.7% (inactive) | -3.45% (inactive) | 33.6% (inactive) | 8.35% (inactive) | -10.7% (inactive) | 13.1% (inactive)
COC(=O)NCC1OCC2OC(C)(C)OC12 (stereo not given) | 14.8% (inactive) | 3.25% (inactive) | -10.9% (inactive) | -62.5% (inactive) | 14.8% (inactive) | 9.35% (inactive)
CC(=O)NCCc1c[nH]c2ccc(Cl)cc12 | -33.5% (inactive) | 21.4% (inactive) | -27.4% (inactive) | -11.6% (inactive) | 26.8% (inactive) | -10.1% (inactive)
O=C(Nc1ccc(-c2cn3ccccc3n2)cc1)c1ccccc1O | 7.7% (inactive) | -11.8% (inactive) | 20.6% (inactive) | 36.1% (inactive) | 10.2% (inactive) | 4.75% (inactive)

Compound | growth inhibition [1] | growth inhibition [2] | growth inhibition [3] | growth inhibition [4] | growth inhibition [5] | growth inhibition [6]
COC(=O)/C(=C(\C)NC(C)=O)c1c(C(=O)OC)[nH]c2ccccc12 | -6.85% (inactive) | -12.5% (inactive) | -9.15% (inactive) | 4.15% (inactive) | -3% (inactive) | -111% (inactive)
COc1ccc(C2=C(N)c3ncccc3C2=O)cc1 | 5.55% (inactive) | -5.05% (inactive) | 7.4% (inactive) | 4.65% (inactive) | 19.9% (inactive) | -70.3% (inactive)
Nc1ncc2c(n1)-c1ccccc1OC2 | -29.5% (inactive) | 2.8% (inactive) | -12.4% (inactive) | -1.4% (inactive) | -20.9% (inactive) | -10.4% (inactive)
C#CCOc1ccc(C)cc1 | -0.55% (inactive) | 5.35% (inactive) | -7.05% (inactive) | 9.25% (inactive) | 2.55% (inactive) | -10.1% (inactive)
Cc1cc2ccccc2c(N=Cc2cc(Br)cc(Br)c2O)c1C#N | 59.8% (inactive) | 87.5% (active) | 96.8% (active) | 60.2% (inactive) | 83.8% (active) | 97.8% (active)
Nc1nc(=S)c2c(ncn2CCO)[nH]1 | -25.1% (inactive) | -32.2% (inactive) | 15.3% (inactive) | 3.4% (inactive) | -16.1% (inactive) | 3.85% (inactive)
CSc1ccc(C(C)=O)cc1 | 13.6% (inactive) | 5.9% (inactive) | 5.95% (inactive) | 4.6% (inactive) | 1.55% (inactive) | 3% (inactive)
COCCOC(=O)OCCOC | -1.5% (inactive) | 3.65% (inactive) | 4.75% (inactive) | -31.7% (inactive) | -12.8% (inactive) | 11.7% (inactive)
Cn1c(=O)[nH]c(=O)c2nc(-c3ccccc3)cnc21 | -11.9% (inactive) | 12.3% (inactive) | 2.55% (inactive) | -13.6% (inactive) | -2.7% (inactive) | -0.65% (inactive)
CC1(C)CSCC(C)(C)C(=N/N)/C1=N\N | 6.95% (inactive) | 22.7% (inactive) | -8.35% (inactive) | 4.35% (inactive) | -33% (inactive) | -41.3% (inactive)
ClC1=C(Cl)C(Cl)(Cl)c2c3c(c4c(c21)C(Cl)(Cl)C(Cl)=C4Cl)C(Cl)(Cl)C(Cl)=C3Cl | -0.6% (inactive) | 17.1% (inactive) | 5.15% (inactive) | -53.8% (inactive) | 9.1% (inactive) | 7.45% (inactive)
COc1cccc(C(=O)C2N=NCC2c2ccccc2)c1 (stereo not given) | -17.4% (inactive) | -5% (inactive) | 2% (inactive) | -15.2% (inactive) | 61.5% (inactive) | 29.9% (inactive)
CC(=C=CC(c1ccccc1)(c1ccccc1)c1ccccc1)CC(c1ccccc1)(c1ccccc1)c1ccccc1 | 95% (active) | 97.8% (active) | 90.3% (active) | 97.1% (active) | 98% (active) | 94% (active)
CCCCCc1cc[n+](CC(=O)c2ccc(F)cc2)cc1 | -6.55% (inactive) | 13.6% (inactive) | 23.1% (inactive) | -35.6% (inactive) | 45.6% (inactive) | 13.5% (inactive)
Cc1ccc(Nc2ccc(C)cc2[N+](=O)[O-])cc1 | 18.3% (inactive) | -2.25% (inactive) | 32.9% (inactive) | 15.1% (inactive) | 31.6% (inactive) | 17.6% (inactive)
CCOC(OCC)N1C(=O)C2(C(OCC)OCC)CC3C(OC(=O)N3N)c3cccc1c32 (stereo not given) | -16.4% (inactive) | 4.15% (inactive) | -7.45% (inactive) | -8.95% (inactive) | -4.75% (inactive) | -4.4% (inactive)
Nc1nc(N)c2[nH]cnc2n1 | 0.6% (inactive) and 18.9% (inactive) | -1.5% (inactive) and -3.95% (inactive) | 3.65% (inactive) and -1.85% (inactive) | 10.7% (inactive) and -30.4% (inactive) | 0.6% (inactive) and -16.6% (inactive) | -43.9% (inactive) and 1.2% (inactive)
S=c1nc[nH]c2[nH]cc(Br)c12 | 11.6% (inactive) | -6.55% (inactive) | 2.5% (inactive) | -4.7% (inactive) | 3.75% (inactive) | 11.8% (inactive)
CC1CCCN(CCC(=O)c2ccc(O)cc2)C1 (stereo not given) | 38.2% (inactive) | 22.5% (inactive) | 26.3% (inactive) | 21.2% (inactive) | 7.35% (inactive) | 32.4% (inactive)
O=C1OC(=O)C2=C1CCc1ccc3ccccc3c12 | -29.8% (inactive) | -22.1% (inactive) | 5.9% (inactive) | -29.6% (inactive) | 5.75% (inactive) | -5.2% (inactive)
